Assay outcomes from PubChem.
A3G deaminase = APOBEC3G DNA deaminase inhibitors, primary screen, biochemical, fluorescence, single-stranded DNA substrate, uHTS. DNA dC->dU-editing enzyme APOBEC-3G (Homo sapiens), Q9HC16. inhibition, % at 20 µM. recombinant A3G, ssDNA deamination FAM/TAMRA fluorescence. actives 0.28% (n = 330,000). AID 493012, 2011;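 active = inhibition of at least 40% at 20 µM, with no more than 30% in the related APOBEC3A deaminase screen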
Target sequence (Q9HC16 whole entry, looked up): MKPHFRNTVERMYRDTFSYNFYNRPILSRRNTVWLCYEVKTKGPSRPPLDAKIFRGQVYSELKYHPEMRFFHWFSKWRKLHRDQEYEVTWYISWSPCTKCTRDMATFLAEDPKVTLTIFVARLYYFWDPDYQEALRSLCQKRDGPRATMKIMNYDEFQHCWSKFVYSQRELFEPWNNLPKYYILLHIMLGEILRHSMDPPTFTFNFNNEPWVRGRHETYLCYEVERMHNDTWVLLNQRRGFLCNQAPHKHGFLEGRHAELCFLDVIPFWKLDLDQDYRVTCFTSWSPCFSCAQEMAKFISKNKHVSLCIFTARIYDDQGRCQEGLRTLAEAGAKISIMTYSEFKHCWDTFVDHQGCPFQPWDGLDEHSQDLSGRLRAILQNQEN
PHOSPHO1 block = PubChem AID 1565; recombinant PHOSPHO1, absorbance phosphatase assay; actives 1.1% (n = 290,000); inhibition, % at 13.3 µM; Phosphoethanolamine/phosphocholine phosphatase (Homo sapiens), Q8TCT1; in the data active = inhibition above about 60%
Wnt act = Wnt/beta-catenin pathway activators, primary screen, cell-based, plate reader, single point; Wnt/beta-catenin reporter cell assay, activator; activation, % at 9.35 µM; actives 1.2% (n = 300,000); AID 743398, 2014; in the data active = activation above about 30%, passing the limit was not always enough
A3A deaminase = APOBEC3A ssDNA deaminase inhibitors, primary screen, selectivity assay for APOBEC3G inhibitor project, biochemical, FAM/TAMRA oligo cleavage fluorescence; inhibition, % at 20 µM; actives 0.41% (n = 330,000); DNA dC->dU-editing enzyme APOBEC-3A (Homo sapiens), P31941; recombinant A3A, FAM/TAMRA ssDNA deamination fluorescence;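 active = at least 40% inhibition at 20 µM here, with at most 30% in a related deaminase screen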
MITF act = activators of MITF-driven TRPM1 promoter reporter, primary screen, cell-based, SK-MEL-5, luciferase, single point. activation, % at 12.5 µM. SK-MEL-5 TRPM1-promoter luciferase, 24 h; % of positive control, neutral wells = 0. actives 0.75% (n = 300,000);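 active = mean activation of at least 80% with every replicate also reaching 80%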
esBAF inh = Bmi1 luciferase reporter increase in mESCs, primary screen, esBAF inhibitor project, mouse ES cells, Bmi1 luciferase knock-in, single point. actives 2% (n = 350,000). 24 h; 100% = twice the neutral-well signal. reporter increase, % at 12.5 µM; in the data active = activation above about 40%;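 also: a rise in the Bmi1 reporter signal indicates esBAF inhibition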
A number is an active result; – = inactive; ? = inconclusive; · = no result given. In the library only some 3.6% were active in any assay of this set; here they are far more common.

SMILES	A3G deaminase	PHOSPHO1 block	Wnt act	A3A deaminase	MITF act	esBAF inh
CCCCn1c(-c2ccoc2C)n[nH]c1=S	–	–	43	–	·	–
COc1ccc(Cc2nc3ccc(C(=O)N4CCCC4)cc3o2)cc1	–	–	–	–	–	71
CN1C(=O)C2(Oc3ccccc3C3CC(c4ccccc4)=NN32)c2ccccc21 (stereo not drawn)	–	–	·	–	–	95.2
Cc1ccccc1S(=O)(=O)N(C)C[C@@H]1OCc2ccccc2-c2ccccc2C(=O)N([C@H](C)CO)C[C@@H]1C	·	·	·	·	·	–
Clc1ccc(CSc2ncn(-c3ccccc3)n2)cc1	–	–	·	–	–	58
O=C(COc1ccccc1)c1ccccc1	·	·	–	·	–	46.3
CCN1[C@@H]2Cn3c(ccc(-c4ccccc4F)c3=O)[C@H]1[C@@H](C(=O)NCCOC)[C@@H]2CO	·	·	·	·	·	–
CCc1ccc(NC2=CC(=O)C(=O)c3ccccc32)cc1	–	·	33	–	–	·
COc1ccc(C(=O)NCC2OCCc3ccccc32)c(O)c1 (stereo not drawn)	–	–	·	–	–	67
CC(=O)COc1ccc(-c2csnn2)cc1	–	–	–	–	–	·
C(=N\Nc1nncc2ccccc12)/c1ccccc1	–	–	38	–	–	–
O=C(c1cccc(Oc2ccc([N+](=O)[O-])cc2)c1)N1CCOCC1	–	62.6	–	–	–	–
Cc1cc(C)nc(NC(=O)CSc2nc3ccccc3o2)n1	–	69.1	·	–	–	–
COCC(=O)Nc1ccc2c(c1)OC[C@H](C)N(C(=O)c1ccccc1F)C[C@@H](C)[C@H](OC)CN(C)C2=O	·	·	·	·	·	–
Fc1ccccc1-c1cc2ncccc2cn1	–	·	34	–	–	–
Cc1ccc(S(=O)(=O)N(C)C[C@H]2OCCCC[C@@H](C)Oc3ccc(NC(=O)CCC(F)(F)F)cc3C(=O)N([C@H](C)CO)C[C@@H]2C)cc1	·	·	·	·	·	–
Cc1cc(C(=O)CSc2nnnn2C)c(C)n1CCc1ccc(Cl)cc1	–	81.6	–	–	–	–
C[C@H]1CCCCO[C@@H](CN(C)Cc2ccncc2)[C@@H](C)CN([C@@H](C)CO)C(=O)c2cc(NC(=O)Nc3ccc4c(c3)OCO4)ccc2O1	·	·	·	·	·	80
COc1cccc(CNC(=O)C[C@H]2CC[C@@H](NC(=O)C3CCOCC3)[C@H](CO)O2)c1	·	·	·	·	·	–
O=C(C1CCC1)N1C[C@@H]2[C@H](c3ccccc31)[C@H](CO)N2S(=O)(=O)c1ccccc1	·	·	·	·	·	–
CS(=O)(=O)N1[C@@H](C#N)[C@@H](c2ccc(C#CC3CCCC3)cc2)[C@@H]1CO	·	·	·	·	·	–
O=C(c1cc(COc2ccc(F)cc2Cl)on1)N1C[C@H]2CC[C@H]1C2	–	–	–	–	–	43
O=C(CCN1CCCCC1)NCC[C@H]1CC[C@@H](NC(=O)C2CCC2)[C@H](CO)O1	·	·	·	·	·	–
C[C@@H]1CN([C@H](C)CO)C(=O)c2cc(C#CCN(C)C)cnc2O[C@H]1CN(C)Cc1ccc(C(=O)O)cc1	·	·	·	·	·	–
Cc1ccc(-c2ccc3c(c2)O[C@H](CN(C)Cc2cccc(C(=O)O)c2)[C@H](C)CN([C@H](C)CO)S3(=O)=O)cc1	·	·	·	·	·	–
SMILES	A3G deaminase	PHOSPHO1 block	Wnt act	A3A deaminase	MITF act	esBAF inh
CCN(CC)CCN(C(=O)c1ccc2ncsc2c1)c1nc2cc3c(cc2s1)OCO3	–	–	–	–	–	54.5
Cc1sc2c(c1C)C(=O)/C(=C\Nc1ccncc1)S(=O)(=O)N2C	–	–	43.6	–	·	·
O=C(c1cccc(Oc2ccccc2)c1)N1CCOCC1	–	–	–	–	–	–
COc1ccc(C/C(C)=N/NC(=S)Nc2ccccc2)cc1	–	–	–	–	–	59.6
C[C@@H]1CN([C@H](C)CO)C(=O)c2cc(-c3ccccc3)cnc2O[C@H]1CN(C)C(=O)Cc1ccccc1	·	·	·	·	·	–
COc1ccc(CNC(=O)c2sc(=S)n(-c3ccc(OC)cc3)c2N)cc1	–	95.4	–	–	–	–
CCOc1cccc(C(=O)Nc2cccc(-c3nnc(-c4ccc(C)cc4)o3)c2)c1	–	–	·	–	–	–
O=C(C[C@@H]1C=C[C@H](NC(=O)Nc2cccc(F)c2)[C@H](CO)O1)NCC1CC1	·	·	·	·	·	–
CO[C@@H]1CN(C)C(=O)c2ccc(NC(=O)c3cnccn3)cc2OC[C@H](C)NC[C@@H]1C	·	·	·	·	·	–
Cc1noc(C)c1S(=O)(=O)N(C)C[C@@H]1OCCCC[C@@H](C)Oc2ccc(NS(=O)(=O)c3cccs3)cc2C(=O)N([C@@H](C)CO)C[C@H]1C	·	·	·	·	·	–
CC(=O)Nc1cccc(-c2nnc(-c3ccccc3)o2)c1	–	–	35	–	·	?
COc1ccc(C)c2sc(=NC(=O)c3ccc(C(C)=O)cc3)n(C)c12	–	–	–	–	?	·
CCCn1nnc(NC(=O)c2cccc(OCC)c2)n1	–	–	–	–	–	–
Cc1nc(SCC(=O)c2ccc(F)cc2)n[nH]1	–	94.8	–	–	–	–
CNC[C@@H]1Oc2ncc(-c3cccc(C(=O)N(C)C)c3)cc2C(=O)N([C@@H](C)CO)C[C@H]1C	·	·	·	·	·	–
C[C@H]1CN([C@@H](C)CO)C(=O)c2cc(NS(=O)(=O)c3cccs3)ccc2O[C@@H]1CN(C)C(=O)Nc1ccc(C(F)(F)F)cc1	·	·	·	·	·	–
Cc1ccc2[nH]c(=O)c(CN(c3cccc(C)c3C)S(=O)(=O)c3ccccc3)cc2c1	–	–	·	–	–	–
Cn1c(CCNC(=O)OC(C)(C)C)n[nH]c1=S	–	79.4	·	–	–	–
CCOC(=O)C1CCN(C(=O)CCc2ccc(S(=O)(=O)NCC(C)C)cc2)CC1	–	60	–	–	·	–
COCC(=O)N1C[C@H](C)[C@H](OC)CN(C)C(=O)c2ccc(NC(=O)c3cc(C)on3)cc2OC[C@H]1C	·	·	·	·	·	–
